Experimental data from PubChem BioAssay AID1159580 (chemical genetic matrix, 2015).
Among all 5,500 compounds or so, about 2,000 (36%) were called active. Another 18% or so got no clear call; they are omitted. Rule as the data show it: active = normalized growth mostly below about 0.91 (no sharp cut-off); inconclusive = no clear call, values can overlap the other calls; inactive = mostly above about 0.92. This is one part of the list.

Assay: chemical genetic growth profiling, strain panel (AID 1159580);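 also: tested at 20 µM; growth read once vehicle control cultures reached saturation at 30 °C; 1 = growth at the plate median or of vehicle wells; lower values mean less growth of the strain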
Conditions: growth OD

Measured: normalized growth

CCCC1O[C@@H]2CC3C4CCC5=CC(=O)C=CC5(C)C4[C@@H](O)CC3(C)[C@]2(C(=O)CO)O1 (some centres not stated)
inactive: S. cerevisiae deletion strains, locus YJR075W, strain HOC1, active compounds read low 1 | S. cerevisiae deletion strains, locus YKL009W, strain mrt4, active compounds read low 1.03 | S. cerevisiae deletion strains, locus YKL068W, active compounds read low 1 | S. cerevisiae deletion strains, locus YKL085W, strain MDH1 (second series), active compounds read low 0.994 | S. cerevisiae deletion strains, locus YKL085W, strain MDH1, active compounds read low 0.994 | S. cerevisiae deletion strains, locus YKL160W, strain elf1, active compounds read low 1.01 | S. cerevisiae deletion strains, locus YKL190W, strain CNB1, active compounds read low 0.995 | S. cerevisiae deletion strains, locus YKR001C, strain vps1, active compounds read low 0.997 | S. cerevisiae deletion strains, locus YKR026C, strain gcn3, active compounds read low 1.01 | S. cerevisiae deletion strains, locus YKR091W, strain srl3, active compounds read low 1 | S. cerevisiae deletion strains, locus YLL001W, strain dnm1, active compounds read low 1.02 | S. cerevisiae deletion strains, locus YLL026W, active compounds read low 1.01 | S. cerevisiae deletion strains, locus YLL041C, strain sdh2, active compounds read low 1.01 | S. cerevisiae deletion strains, locus YLR027C, strain aat2, active compounds read low 1 | S. cerevisiae deletion strains, locus YLR039C, strain RIC1, active compounds read low 1.02 | S. cerevisiae deletion strains, locus YLR058C, strain SHM2, active compounds read low 1 | S. cerevisiae deletion strains, locus YLR102C, strain apc9, active compounds read low 1.02 | S. cerevisiae deletion strains, locus YLR113W, strain HOG1, active compounds read low 0.931 | S. cerevisiae deletion strains, locus YLR221C, strain rsa3, active compounds read low 0.986 | S. cerevisiae deletion strains, locus YLR258W, strain gsy2, active compounds read low 1.02 | S. cerevisiae deletion strains, locus YLR262C, strain YPT6 (second series), active compounds read low 1 | S. cerevisiae deletion strains, locus YLR262C, strain YPT6, active compounds read low 1 | S. cerevisiae deletion strains, locus YLR268W, strain sec22, active compounds read low 1 | S. cerevisiae deletion strains, locus YLR320W, strain mms22, active compounds read low 1.01 | S. cerevisiae deletion strains, locus YLR330W, strain CHS5, active compounds read low 1 | S. cerevisiae deletion strains, locus YLR342W, strain FKS1 (second series), active compounds read low 1.02 | S. cerevisiae deletion strains, locus YLR342W, strain FKS1, active compounds read low 1.01 | S. cerevisiae deletion strains, locus YLR357W, strain rsc2, active compounds read low 1.03 | S. cerevisiae deletion strains, locus YLR370C, strain arc18, active compounds read low 1.01 | S. cerevisiae deletion strains, locus YLR371W, strain rom2, active compounds read low 1.02 | S. cerevisiae deletion strains, locus YLR384C, strain iki3, active compounds read low 1.01 | S. cerevisiae deletion strains, locus YLR418C, strain cdc73, active compounds read low 0.978 | S. cerevisiae deletion strains, locus YML016C, strain PPZ1, active compounds read low 1.01 | S. cerevisiae deletion strains, locus YML032C, strain rad52, active compounds read low 1.04 | S. cerevisiae deletion strains, locus YML120C, strain ndi1, active compounds read low 1 | S. cerevisiae deletion strains, locus YML124C, strain tub3, active compounds read low 1.01 | S. cerevisiae deletion strains, locus YMR058W, strain fet3, active compounds read low 1 | S. cerevisiae deletion strains, locus YMR078C, strain ctf18, active compounds read low 1.02 | S. cerevisiae deletion strains, locus YMR125W, strain sto1, active compounds read low 1 | S. cerevisiae deletion strains, locus YMR129W, active compounds read low 1.01 | S. cerevisiae deletion strains, locus YMR205C, strain PFK2, active compounds read low 1 | S. cerevisiae deletion strains, locus YMR223W, strain ubp8, active compounds read low 1.03 | S. cerevisiae deletion strains, locus YMR231W, strain pep5, active compounds read low 1.01 | S. cerevisiae deletion strains, locus YMR263W, strain SAP30, active compounds read low 0.999 | S. cerevisiae deletion strains, locus YMR307W, strain GAS1, active compounds read low 1.06 | S. cerevisiae deletion strains, locus YNL067W, strain RPL9B, active compounds read low 0.99 | S. cerevisiae deletion strains, locus YNL071W, strain lat1, active compounds read low 1 | S. cerevisiae deletion strains, locus YNL128W, strain TEP1, active compounds read low 1 | S. cerevisiae deletion strains, locus YNL153C, strain GIM3, active compounds read low 0.992 | S. cerevisiae deletion strains, locus YNL183C, strain NPR1, active compounds read low 0.962 | S. cerevisiae deletion strains, locus YNL209W, strain ssb2, active compounds read low 1.02 | S. cerevisiae deletion strains, locus YNL233W, strain BNI4, active compounds read low 1.01 | S. cerevisiae deletion strains, locus YNL248C, strain rpa49, active compounds read low 1.04 | S. cerevisiae deletion strains, locus YNL250W, strain rad50, active compounds read low 1.02 | S. cerevisiae deletion strains, locus YNL271C, strain bni1, active compounds read low 1.02 | S. cerevisiae deletion strains, locus YNL298W, strain CLA4, active compounds read low 1.02 | S. cerevisiae deletion strains, locus YNL307C, strain MCK1, active compounds read low 1.03 | S. cerevisiae deletion strains, locus YNL322C, strain KRE1 (second series), active compounds read low 1.01 | S. cerevisiae deletion strains, locus YNL322C, strain KRE1, active compounds read low 1 | S. cerevisiae deletion strains, locus YNR049C, strain mso1, active compounds read low 0.997 | S. cerevisiae deletion strains, locus YNR052C, strain pop2, active compounds read low 1.02 | S. cerevisiae deletion strains, locus YOL006C, strain TOP1, active compounds read low 1 | S. cerevisiae deletion strains, locus YOL012C, strain htz1 1.19 | S. cerevisiae deletion strains, locus YOL147C, strain pex11, active compounds read low 1.02 | S. cerevisiae deletion strains, locus YOR001W, strain rrp6, active compounds read low 0.975 | S. cerevisiae deletion strains, locus YOR061W, strain CKA2, active compounds read low 1 | S. cerevisiae deletion strains, locus YOR069W, strain VPS5, active compounds read low 1 | S. cerevisiae deletion strains, locus YOR070C, strain gyp1, active compounds read low 1.01 | S. cerevisiae deletion strains, locus YOR080W, strain dia2, active compounds read low 0.999 | S. cerevisiae deletion strains, locus YOR083W, strain WHI5, active compounds read low 0.991 | S. cerevisiae deletion strains, locus YOR106W, strain vam3, active compounds read low 1.03 | S. cerevisiae deletion strains, locus YOR136W, strain idh2, active compounds read low 1.03 | S. cerevisiae deletion strains, locus YOR144C, strain elg1, active compounds read low 1.01 | S. cerevisiae deletion strains, locus YOR184W, strain ser1, active compounds read low 1.05 | S. cerevisiae deletion strains, locus YOR231W, strain MKK1, active compounds read low 0.961 | S. cerevisiae deletion strains, locus YOR265W, strain rbl2, active compounds read low 1 | S. cerevisiae deletion strains, locus YOR270C, strain vph1, active compounds read low 1.06 | S. cerevisiae deletion strains, locus YOR290C, strain snf2, active compounds read low 1.03 | S. cerevisiae deletion strains, locus YOR316C, strain cot1, active compounds read low 1.02 | S. cerevisiae deletion strains, locus YPL051W, strain arl3, active compounds read low 0.998 | S. cerevisiae deletion strains, locus YPL055C, strain LGE1, active compounds read low 0.999 | S. cerevisiae deletion strains, locus YPL078C, strain atp4, active compounds read low 1.02 | S. cerevisiae deletion strains, locus YPL106C, strain sse1, active compounds read low 1.08 | S. cerevisiae deletion strains, locus YPL240C, strain hsp82, active compounds read low 0.995 | S. cerevisiae deletion strains, locus YPL241C, strain CIN2, active compounds read low 0.998 | S. cerevisiae deletion strains, locus YPL256C, strain CLN2, active compounds read low 1.03 | S. cerevisiae deletion strains, locus YPR119W, strain clb2, active compounds read low 1.01 | S. cerevisiae deletion strains, locus YPR141C, strain kar3, active compounds read low 1.02 | S. cerevisiae deletion strains, locus YPR163C, strain tif3, active compounds read low 1.03 | S. cerevisiae deletion strains, locus YPR167C, strain met16, active compounds read low 1.02 | S. cerevisiae deletion strains, strain wtn01, active compounds read low 0.984 | S. cerevisiae strains, strain wild type, active compounds read low 0.999
